# In publication PMC5540273 (PLoS ONE, 2017):
# Tests used:
# Conditions in all cases: concentration: 1 μM,replicates: in singlicate; n = 1
# STK36 = tested on: STK36
# STK39 = tested on: STK39
# SYK = tested on: SYK
# SgK110 = tested on: SgK110
# TAK1 = tested on: T1, TAK1
# T1 construct: gene MAP3K7
# TAOK1 = tested on: TAOK1
# TAOK2 = tested on: TAOK2
# TAOK3 = tested on: TAOK3
# TBK1 = tested on: TBK1
# TEC = tested on: TEC
# TESK1 = tested on: TESK1
# TGFBR1 = tested on: TGFBR1
# TGFBR2 = tested on: TGFBR2
# TIE1 = tested on: TIE1
# TIE2 = tested on: T2, TIE2
# T2 construct: gene TEK
# TLK1 = tested on: TLK1
# TLK2 = tested on: TLK2
# TNIK = tested on: TNIK
# TNK1 = tested on: TNK1
# TNK2 = tested on: TNK2
# 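Note: KINOMEscan kinase panel screen.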
Compound,%Inh (STK36),%Inh (STK39),%Inh (SYK),%Inh (SgK110),%Inh (TAK1),%Inh (TAOK1),%Inh (TAOK2),%Inh (TAOK3),%Inh (TBK1),%Inh (TEC),%Inh (TESK1),%Inh (TGFBR1),%Inh (TGFBR2),%Inh (TIE1),%Inh (TIE2),%Inh (TLK1),%Inh (TLK2),%Inh (TNIK),%Inh (TNK1),%Inh (TNK2)
Cn1ccc2ncnc(Oc3ccc(NC(=O)Nc4ccnc(C(F)(F)F)c4)c(Cl)c3)c21,0%,0%,0%,47%,2%,0%,0%,0%,0%,0%,0%,0%,53%,76%,11%,6%,0%,0%,0%,0%
O=C(Nc1ccc(Oc2ccc3nc(NC(=O)C4CC4)cn3n2)c(F)c1)c1cccn(-c2ccccc2)c1=O,1%,0%,30%,0%,0%,0%,0%,0%,54%,44%,17%,9%,9%,92.2%,90.1%,0%,0%,34%,59%,0%
O=C(NCC1CC1)c1ccc(-c2cc(C(=O)NC3CC3)ccc2F)cc1 [GW810445],0%,15%,17%,51%,4%,0%,0%,0%,26%,2%,0%,27%,0%,0%,0%,0%,0%,0%,30%,0%
CC(C)S(=O)(=O)N1CCN(Cc2ccc3c(c2)nc(NC(=O)c2ccsc2)n3C[C@H](O)c2ccccc2)CC1 [GW635815],0%,10%,78%,0%,79%,0%,0%,0%,50%,0%,37%,0%,0%,28%,0%,0%,0%,65%,79%,19%
CS(=O)(=O)c1cccc(CNc2nc(Nc3ccc4c(c3)[C@@H]3C[C@@H]4CNC3=O)ncc2C(F)(F)F)c1,10%,9%,93.8%,0%,92.2%,51%,24%,36%,98.6%,0%,0%,0%,0%,83%,68%,18%,0%,88%,97.2%,56%
Cc1n[nH]c2cc(Nc3ccnc(Nc4cccc(CN5CCOCC5)c4)n3)ccc12 [GW682569],9%,16%,34%,0%,57%,0%,0%,0%,63%,0%,27%,54%,84%,45%,2%,9%,2%,25%,33%,10%
CC(C)c1nc(-c2cccc(NS(=O)(=O)c3ccccc3)c2)c(-c2ccnc(Nc3ccc4c(c3)CN(C)CC4)n2)s1 [GSK1649598],100%,85%,0%,0%,51%,97.2%,98.5%,97.8%,40%,94.2%,97.5%,94.1%,94.8%,91.5%,99%,41%,33%,93.7%,100%,96.2%
COc1cc2c(Nc3ccc(NC(=O)c4ccccc4)cc3)ncnc2cc1OCCCN1CCOCC1 [GSK301329],0%,0%,7%,0%,0%,0%,0%,0%,0%,0%,37%,0%,0%,24%,0%,0%,0%,0%,56%,66%
Cc1ccn2nc(-c3ccc(F)cc3)c(-c3ccncc3)c2c1.Cl [GW457859],24%,4%,18%,0%,64%,0%,0%,0%,14%,0%,34%,12%,0%,0%,0%,6%,0%,58%,0%,0%
N#Cc1cccc(C(=O)NC2CCN(c3ccnc(Nc4ccc(F)cc4)n3)C2)c1 (centres unmarked) [GSK1379708],0%,0%,27%,5%,0%,0%,0%,0%,0%,0%,13%,4%,0%,3%,0%,0%,0%,0%,0%,4%
CS(=O)(=O)Nc1ccc(-c2ccnc3[nH]ccc23)cc1 [GSK993273],0%,24%,52%,0%,33%,27%,0%,0%,10%,16%,4%,0%,0%,28%,3%,63%,63%,32%,0%,14%
C[C@@H](Oc1cc(-n2cnc3ccc(-c4ccncc4)cc32)sc1C(N)=O)c1ccccc1Cl [GSK483724],0%,7%,12%,0%,39%,0%,0%,0%,17%,11%,37%,0%,0%,41%,0%,0%,0%,9%,0%,25%
O=C(Nc1ccccc1)c1cccc(Oc2ccc3nccn3n2)c1,5%,3%,14%,6%,11%,5%,0%,0%,0%,0%,0%,0%,0%,94.1%,0%,100%,0%,0%,33%,0%
CN(c1ccc2c(c1)nc(NCc1ccc(F)cc1)n2C)c1ccnc(Nc2ccc(CS(C)(=O)=O)cc2)n1.Cl [GW813244],7%,0%,73%,8%,19%,0%,61%,3%,54%,25%,4%,0%,2%,92.2%,37%,15%,10%,22%,43%,0%
Cn1ccc2ncnc(Oc3ccc(NC(=O)Nc4cccc(C(F)(F)F)c4)c(F)c3)c21,0%,3%,43%,0%,31%,0%,38%,0%,51%,5%,11%,0%,19%,96.7%,92.8%,0%,2%,0%,17%,0%
FC(F)(F)c1cc(Br)cc(Nc2nccc(-c3cnn4ncccc34)n2)c1 [GW810578],19%,0%,21%,0%,62%,58%,0%,4%,17%,0%,11%,27%,99.3%,18%,0%,0%,14%,0%,36%,0%
C[C@@H](Oc1cc(-n2cnc3cc(-c4ccncc4)ccc32)sc1C(N)=O)c1ccccc1Cl [GSK479719],0%,6%,52%,0%,0%,0%,0%,0%,0%,7%,0%,1%,0%,84%,27%,0%,0%,11%,20%,37%
Cl.c1ccc(Oc2ccc(Nc3ccnc4cc(-c5ccc(CN6CCNCC6)o5)ccc34)cc2)nc1 [GW567142],0%,1%,0%,0%,3%,0%,0%,0%,25%,26%,0%,21%,0%,0%,0%,9%,1%,0%,61%,38%
COc1cc(Nc2nccc(N3CCC(NC(=O)c4cccc(C#N)c4)C3)n2)cc(OC)c1OC (centres unmarked) [GSK1379751],0%,0%,0%,0%,0%,0%,0%,0%,10%,0%,19%,4%,0%,32%,0%,4%,0%,0%,98.9%,10%
